PubChem BioAssay (NCI)
Compounds without any hit were thinned out: in the full panel of roughly 83,000, 20% have a hit.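 Growth was measured after 48 h exposure to one concentration of compound in 96-well plates. Values under 10 count as active.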 A number with no mark means an inactive call. Calls of active or inactive are those of the source.

System: HCT-15 colon
Assay: NCI-60 one-dose screen, 48 h (100 = growth as untreated, 0 = no growth, -100 = all killed)
Conditions: 10 µM unless noted

Compound	growth
COc1cc(-c2ccc[nH]2)[nH]c1/C=C1\N=C(C)C(CC(=O)OCC(C)(C)C)=C1C	-78% (active)
N#Cc1c(-c2ccc(Br)cc2)nc2c(N=Nc3ccc(S(N)(=O)=O)cc3)c(N)nn2c1N	94.3%
O=[N+]([O-])c1ccccc1Nc1ccc2ccccc2c1	93.5%
c1ccc(Nc2nc3c(s2)CCc2c[nH]cc2-3)nc1	102%
COc1ccc2cc(C(=O)N3CCC([C@@H](C)C(=O)NCc4ccc5c(c4)OCO5)CC3)[nH]c2c1	83% [50 µM]
Nc1cc(C(=O)O)cc(-n2c(O)c(C=C3N=c4ccccc4=N3)sc2=S)c1	103%
CC1(C)N=C(N)N=C(N)N1c1cc(Cl)ccc1Cl	13%
CC/C(=C(\c1ccc(Cl)cc1)c1ccc(OCCN2CCCCC2)cc1)c1ccc(O)cc1	2.22% (active)
O=C1O[C@@H](c2ccccc2Cl)[C@@H]2c3cc4c(cc3CCN12)OCO4	101%
C=CCn1cc(-c2nc3ccccc3s2)c2cc(-c3ccc4c5c(cccc35)C(=O)N(CCO)C4=O)ccc21	94.3%
CCOC(=O)C#Cc1c(C(=O)OCC)nnn1[C@@H]1O[C@H](COC)[C@@H](OC)[C@H]1OC	-12.2% (active)
O=C(/C=C/c1ccccc1Cl)c1cccc(OCCCCOc2cccc(C(=O)/C=C/c3ccccc3Cl)c2)c1	103%
Nc1nc2ccccc2c2c(=O)c3cc(Cl)ccc3sc12	96.8%
C=CC(=O)Nc1cccc(Oc2nccc(Nc3nnc(-c4ccc(Br)cc4)s3)n2)c1	88.6%
CC/C(=C(/c1ccc(O)cc1)c1ccc(OCCN2CCCCC2)cc1)c1ccc(OC)cc1	20.1%
CNC(=O)c1cc(Oc2ccc3c(c2)sc2nc(-c4ccc(NC(=O)[C@@H](NC(=O)OC)C(C)C)cc4)cn23)ccn1	73.2%
Cn1c(=O)[nH]c(=O)c2nc3c(nc21)-c1ccccc1C3=O	102%
COC1C(O)CC(OC2CC(OC3CC(O[C@@H]4C(=O)c5c(cc6cc(OC7CC(OC8CC(O)C(O)C(C)O8)C(O)C(C)O7)c(C)c(O)c6c5O)CC4[C@H](OC)C(=O)O)OC(C)C3O)OC(C)C2O)OC1C (stereo not given in full)	48.6%
N#CC1=C(N)Oc2c(sc3c(F)cccc23)C1c1ccc([N+](=O)[O-])cc1 (stereo not given)	-54.5% (active)
COc1ccc(/C=C(/C(=O)N2CCNCC2)c2cc(OC)c(OC)c(OC)c2)cc1O	96.6%

Compound	growth
Cc1ccc(NC(=O)c2cc3ccccc3cc2O)c(C)c1	77.4%
N#Cc1c(-c2ccccc2)nc2c(c(-c3ccccc3)nn2-c2ccccc2)c1-c1ccc(N2CCCCC2)cc1	107%
O=C(Nc1ccccc1O)c1ccc(CNc2ccnc(C(F)(F)F)c2)cc1	67.5%
COc1cc(/C=C2\C(=O)N(CCCOc3cc(O)c4c(=O)cc(-c5ccccc5)oc4c3)c3ccccc32)cc(OC)c1O	42.4%
CN1C(=O)N2CN3CCCN(C3)CN3C(=S)NC1C23 (stereo not given)	103%
O=c1oc2ccccc2cc1-c1nn(-c2ccccc2)cc1-c1nn[nH]n1	100%
COc1cc(OC)c2c(=O)c3c(CC=C(C)C)cc(OC)c(O)c3oc2c1	59.8%
COC(=O)c1c2c(c[n+]([O-])c1C)C(=O)C=C(NCc1ccccc1)C2=O	-58.8% (active)
N#C/C(=C\c1ccc(-c2cccc(Cl)c2)o1)C(=O)Nc1ncc(Cc2ccc(Cl)cc2)s1	57.6%
O=C(/C=C/c1ccccc1)c1ccc(-n2cc(CN3CCN(c4cc5c(cc4F)c(=O)c(C(=O)O)cn5C4CC4)CC3)nn2)cc1	91.6%
N#Cc1ccc(/C=C/c2cn(-c3ccccc3)nc2-c2cccc([N+](=O)[O-])c2)cc1	65.4%
c1ccc(Cn2cc3c(c2-c2ccccc2)CCc2cnoc2-3)cc1	48.6%
NCCCNc1nc2ccccc2c2c(=O)c3cc(Cl)ccc3sc12	-76.9% (active)
Cc1cc(C)c2c(c1)N(C)c1ncnc(-n3c(C)nc4cc(C)ccc43)c1CC2C (stereo not given)	32.6%
CSc1ccc2c3c(n(CCCn4ccnc4)c(=O)c2c1)-c1ccccc1C3=O	61.1%
COc1ccc(C(=O)/C=C/c2ccccc2)cc1S(N)(=O)=O	44.1%
COc1ccc(/C=N/Nc2c3ccccc3nc3ccccc23)cc1	92.6%
CC1(C)CC[C@]23CC[C@]4(C)[C@H](CC[C@@H]5[C@@]6(C)C/C(=C/O)C(=O)C(C)(C)[C@@H]6CC[C@]54C)[C@H]2[C@H]1OC3	110%
CS(=O)(=O)Nc1cc(-c2ccc3ncnc(Nc4ccc5c(cnn5Cc5ccccc5F)c4)c3c2)cnc1Cl	79.4%
Cc1nc2sc(C(=O)Nc3cccc4ccccc34)c(N)c2cc1C(=O)c1ccccc1	14%
